# Measured values reported in PubChem BioAssay (NCATS).
# Records with an inconclusive call do not appear. Where a call stands in place of a potency, no number is given. Unmarked numbers belong to inactive results. The source made the active and inactive calls. The call rests on the fitted dose curve; in most records, active means well fitted inhibition curve with a large enough effect; inconclusive means small, poorly fitted or top-dose-only effect; inactive means flat fitted curve, though single readings scatter. Peptide text beside a SMILES is read from it.
# Experiments:
# CRL-7250 = normal cell line; assay: qHTS assay to identify novel small-molecules to repurpose for Merkel cell carcinoma treatment (AID 1296009); settings: MCC and control cell lines, CellTiter-Glo viability, 72 h; further: potency means the concentration at half of the fitted maximal effect
# How it was run: (§1)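 72 hr, 37 degree celsius; NPC 8-pt / MIPE 11-pt dose response; compound pinned in DMSO; CellTiter-Glo, 10 min RT, luminescence; normalized to no-cell and DMSO controls.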
# SC27B = assay: qHTS profiling for inhibitors of Plasmodium falciparum proliferation (AID 504749); further: potency means the concentration at half of the fitted maximal effect; settings: P. falciparum in erythrocytes, SYBR Green DNA, 72 h; series mostly up to 28.7 µM
# How it was run: (§2)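 Infected RBCs, 0.3% parasitemia/2.5% Hct final; cpd 72 h, 37 C, 5% CO2; lysis buffer with saponin/triton/SYBR Green I, o/n RT dark; FI 485/535; norm. to artemisinin (0.29 uM) and DMSO.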
# TAB109 = assay: as above; settings: P. falciparum in erythrocytes, SYBR Green DNA, 72 h; series mostly up to 28.7 µM
# How it was run: as §2
# TAB113 = assay: as above; settings: P. falciparum in erythrocytes, SYBR Green DNA, 72 h; series mostly up to 28.7 µM
# How it was run: as §2
# TAB165 = assay: as above; settings: P. falciparum in erythrocytes, SYBR Green DNA, 72 h; series mostly up to 28.7 µM
# How it was run: as §2
# W2 = assay: as above; settings: P. falciparum in erythrocytes, SYBR Green DNA, 72 h; series mostly up to 28.7 µM
# How it was run: as §2
# HaCat [1] = assay: Cytotoxic Profiling of Annotated Libraries Using Quantitative High-Throughput Screening (AID 1296008); settings: Five cell lines viability, CellTiter-Glo ATP luminescence, 48-72 h; max response: active compounds read low
# How it was run: (§3)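 Cytotoxicity was measured as CellTiter-Glo ATP luminescence, read after 10 min at room temperature. Compound treatment of the cells lasted 48 or 72 hr at 37 degrees Celsius in a qHTS format.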
# KB-3-1 = assay: as above; settings: Five cell lines viability, CellTiter-Glo ATP luminescence, 48-72 h; max response: active compounds read low
# How it was run: as §3
# HACAT [2] = assay: qHTS assay to identify novel small-molecules to repurpose for Merkel cell carcinoma treatment (AID 1296009); settings: MCC and control cell lines, CellTiter-Glo viability, 72 h; at 44.8 µM (top of the series) unless noted; further: potency means the concentration at half of the fitted maximal effect
# How it was run: as §1
# MCC-13 = assay: as above; settings: MCC and control cell lines, CellTiter-Glo viability, 72 h; series mostly up to 46 µM
# How it was run: as §1
# MCC-26 = assay: as above; settings: MCC and control cell lines, CellTiter-Glo viability, 72 h; series mostly up to 46 µM
# How it was run: as §1
# MKL-2 = assay: as above; settings: MCC and control cell lines, CellTiter-Glo viability, 72 h; series mostly up to 46 µM
# How it was run: as §1
# [3] = at 44.8 µM (top of the series) unless noted
# Further: nearly all actives have a fitted effect of over 60% in size.
structure (smiles),measurement,setting,value
CN=C(NC#N)NCCSCc1nc[nH]c1C,outcome,CRL-7250; [3],inactive
COP(=S)(OC)SCN1C(=O)c2ccccc2C1=O,Potency,SC27B,inactive
same,Potency,TAB109,inactive
same,Potency,TAB113,inactive
same,Potency,TAB165,inactive
same,Potency,W2,inactive
same,outcome,HaCat [1],inactive
same,max response,KB-3-1,6.87%
same,outcome,HACAT [2],inactive
same,outcome,MCC-13,inactive
same,Potency,MCC-26,inactive
same,Potency,MKL-2,11.9 µM (active)
COc1cc(C(=O)NS(=O)(=O)c2ccccc2C)ccc1Cc1cn(C)c2ccc(NC(=O)OC3CCCC3)cc12,outcome,CRL-7250; [3],inactive
CCNC(=O)[C@@H]1CCCN1C(=O)[C@H](CCCN=C(N)N)NC(=O)[C@H](CC(C)C)NC(=O)CNC(=O)[C@H](Cc1ccc(O)cc1)NC(=O)[C@H](CO)NC(=O)[C@H](Cc1c[nH]c2ccccc12)NC(=O)[C@H](Cc1cnc[nH]1)NC(=O)[C@@H]1CCC(=O)N1 (HELM PEPTIDE1{[Glp].H.W.S.Y.G.L.R.P.[CCN[*:1]]}$$$$V2.0),outcome,CRL-7250; [3],inactive
O=C1CC(c2ccc(Cl)cc2)CC(=O)N1,outcome,CRL-7250; [3],inactive
OCc1ccc(Cl)cc1Cl,outcome,CRL-7250; [3],inactive
CO/N=C(/C(=O)N[C@@H]1C(=O)N2C(C(=O)OCOC(=O)C(C)(C)C)=C(C)CS[C@H]12)c1csc(N)n1,outcome,CRL-7250; [3],inactive
COc1ccc2c(c1)C13CCCC[C@@H]1C(C2)N(C)CC3 (some centres not stated),Potency,TAB113,inactive
same,Potency,W2,1.2 µM (active)
same,max response,KB-3-1,18.3%
CC(CCc1ccccc1)NCC(O)c1ccc(O)c(C(N)=O)c1 (configuration not stated),outcome,CRL-7250; [3],inactive
CCN(CC)CC#CCOC(=O)C(O)(c1ccccc1)C1CCCCC1 (configuration not stated),outcome,CRL-7250; [3],inactive
CCC(C(=O)OCCN(CC)CC)c1ccccc1 (configuration not stated),outcome,CRL-7250; [3],inactive
CS(=O)(=O)c1ccc([C@@H](O)[C@@H](CF)NC(=O)C(Cl)Cl)cc1,outcome,CRL-7250; [3],inactive
Cc1ccc2ccc(Cl)cc2n1,outcome,CRL-7250; [3],inactive
COc1cc(OC)c(C(=O)CCCN2CCCC2)c(OC)c1,outcome,CRL-7250; [3],inactive
Nc1ncnc2c1ncn2[C@@H]1O[C@H](COP(=O)(O)O)[C@@H](O)[C@H]1O,outcome,CRL-7250; [3],inactive
O=C1OC(CN2CCOCC2)CN1/N=C/c1ccc([N+](=O)[O-])o1 (configuration not stated),outcome,CRL-7250; [3],inactive
O=c1cc(O)c(Cl)c[nH]1,outcome,CRL-7250; [3],inactive
CCCCCCCC/C=C/C(=O)O,outcome,CRL-7250; [3],inactive
COc1ccc2c(c1)c(CC(=O)OC/C=C(\C)CC/C=C(\C)CCC=C(C)C)c(C)n2C(=O)c1ccc(Cl)cc1,outcome,CRL-7250; [3],inactive
Cc1ncc([N+](=O)[O-])n1CC(C)O (configuration not stated),outcome,CRL-7250; [3],inactive
O=[N+]([O-])c1cncn1CCN1CCOCC1,outcome,CRL-7250; [3],inactive
CC(=O)[C@H]1CC[C@H]2[C@@H]3C[C@H](C)C4=CC(=O)CC[C@]4(C)[C@H]3[C@@H](O)C[C@]12C,outcome,CRL-7250; [3],inactive
C=CCc1ccc(O)c(OC)c1,outcome,CRL-7250; [3],inactive
CC(C(=O)O)c1ccc(C(=O)c2ccccc2)s1 (configuration not stated),outcome,CRL-7250; [3],inactive
O=C(O)c1cc(=O)[nH]c(=O)[nH]1,outcome,CRL-7250; [3],inactive
Cc1cccc(C)c1NC(=O)CN1CCCCCC1,outcome,CRL-7250; [3],inactive
CCOC(=O)C1=C(C)NC(C)=C(C(=O)OC)C1c1cccc([N+](=O)[O-])c1 (configuration not stated),outcome,CRL-7250; [3],inactive
Cc1onc(-c2ccccc2)c1-c1ccc(S(N)(=O)=O)cc1,outcome,CRL-7250; [3],inactive
O=C(O)c1ccc[n+]([O-])c1,outcome,CRL-7250; [3],inactive
CCN(CC)CCNC(=O)c1ccc(N)cc1,outcome,CRL-7250; [3],inactive
CC(=O)Nc1ccc(/C=N/NC(N)=S)cc1,outcome,CRL-7250; [3],inactive
CC(=O)N(CC(O)CO)c1c(I)c(C(=O)NCC(O)CO)c(I)c(C(=O)NCC(O)CO)c1I (configuration not stated),outcome,CRL-7250; [3],inactive
CNNCc1ccc(C(=O)NC(C)C)cc1,outcome,CRL-7250; [3],inactive
C=CCN1C[C@H](C(=O)N(CCCN(C)C)C(=O)NCC)C[C@@H]2c3cccc4[nH]cc(c34)C[C@H]21,outcome,CRL-7250; [3],inactive
OC[C@H]1O[C@H](O[C@]2(CCl)O[C@H](CCl)[C@@H](O)[C@@H]2O)[C@H](O)[C@@H](O)[C@H]1Cl,outcome,CRL-7250; [3],inactive
NC(=O)NS(=O)(=O)c1ccc(Cl)cc1,outcome,CRL-7250; [3],inactive
NC(N)=NS(=O)(=O)c1ccc(N)cc1,outcome,CRL-7250; [3],inactive
Cc1cccc(C)c1NC(=O)c1cc(S(N)(=O)=O)c(Cl)cc1O,outcome,CRL-7250; [3],inactive
CCOC(=O)C(O)c1ccccc1 (configuration not stated),outcome,CRL-7250; [3],inactive
CC1(C)O[C@H]2CC(=O)OC[C@]23[C@H]2CC[C@@]4(C)[C@H](c5ccoc5)OC(=O)[C@H]5O[C@]54[C@]2(C)C(=O)C[C@@H]13,outcome,CRL-7250; [3],inactive [at 17.4 µM]
CC(C)=CCC/C(C)=C/CO,outcome,CRL-7250; [3],inactive
CC(=O)NC[C@H]1CN(c2ccc(N3CCOCC3)c(F)c2)C(=O)O1,outcome,CRL-7250; [3],inactive
C[C@]12C=CC(=O)C=C1CC[C@@H]1[C@@H]2C(=O)C[C@@]2(C)[C@H]1CC[C@]2(O)C(=O)CO,outcome,CRL-7250; [3],inactive [at 17.4 µM]
O=C(COCCOCCOCC(=O)Nc1c(I)cc(I)c(C(=O)O)c1I)Nc1c(I)cc(I)c(C(=O)O)c1I,outcome,CRL-7250; [3],inactive
CCN(CC)C(C)CN1c2ccccc2Sc2ccccc21 (configuration not stated),outcome,CRL-7250; [3],inactive
CN1C(=O)C(O)N=C(c2ccccc2)c2cc(Cl)ccc21 (configuration not stated),Potency,SC27B,inactive
same,Potency,TAB109,inactive
same,Potency,TAB113,inactive
same,Potency,TAB165,inactive
same,Potency,W2,inactive
Nc1ccc(S(=O)(=O)Nc2ccnn2-c2ccccc2)cc1,outcome,CRL-7250; at 17.4 µM (top of the series),inactive
same,outcome,CRL-7250; at 44.8 µM (top of the series),inactive
O=C(O)Cc1cccc2ccccc12,outcome,CRL-7250; at 44.8 µM (top of the series),inactive
same,outcome,CRL-7250; at 92 µM (top of the series),inactive
C[C@]12CCC(=O)C=C1CC[C@@H]1[C@H]3CC[C@](C)(O)[C@@]3(C)CC[C@@H]12,outcome,MCC-13,inactive
